# The sample as a whole holds a higher share of hits than the screen did.
# KDM5B inhibitor = inhibitors of human KDM5B histone demethylase; Q9UGL1; Potency, µM (titrated, usually from 57.7 µM), most hits filed as inhibitors; hit rate 2.6% among 220,000; KDM5B demethylase, FDH-coupled NADH fluorescence (FDH is formaldehyde dehydrogenase); active = well fitted inhibition curve with a large enough effect; note: 0% is about no effect; nearly all actives have a fitted effect of over 70% in size
#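 KDM5BΔAP (200 nM final) in 50 mM HEPES pH 7.5, 0.01% Tween-20 was preincubated 10 min at RT with compound over a concentration range. Substrate mix (H3K4me3 12.5 µM, α-KG 25 µM, Fe²⁺, ascorbate, NAD⁺, FDH) was added, and NADH fluorescence change over 30 min gave dose-response curves.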
# Starred values were filed as active, the others as inactive; i = inactive; ! = not confirmed by another sample. Potency is the fitted concentration of half-maximal effect.
SMILES,KDM5B inhibitor
Cc1cc(C(=O)O)c(C)[nH]1,i
COc1cccc(CCNC(=O)c2c(C)noc2-c2cc(OC)c(OC)c(OC)c2)c1,28µM*
CCCOCCNC(=O)c1c(C)noc1-c1cc(OC)cc(OC)c1,i
CCOC(=O)CCCOc1cccn2c(=O)c(-c3cc(C)n(-c4cccc(C)c4)n3)c(C)nc12,28µM*
CCOC(=O)c1cc2c(=O)n3ccccc3nc2n(CC2CCCO2)c1=NC(=O)c1ccccc1OCC (centres undefined),i
N#Cc1nc(-c2ccco2)oc1N1CCN(C(=O)c2ccc(Cl)cc2Cl)CC1,i
COc1ccc(CN2C[C@@H](F)[C@@H](OCc3nc4ccccc4n3C)C2)cn1,i
CCOc1ccccc1C(=O)NCC(=O)N1CCN(c2ccccn2)CC1,28µM*
O=C(C1CCCC1)N1CC2(CCCCN2CC2CC2)Cc2ccccc21 (centres undefined),i
Cc1oc(-c2cccc(Cl)c2)nc1CN1CCOCC1,i
CN(Cc1ccco1)C(=O)NCc1ccc(F)cc1,i
CC(C)(C)c1ccc(COC(=O)c2ccc(S(C)(=O)=O)cc2)cc1,i
COc1cc(CNC(=O)c2ccc3c(c2)NC(=O)CCS3)ccc1OCc1ccccc1,i
CC(Sc1ccccc1)C(=O)N(Cc1ccco1)c1c(N)n(Cc2ccccc2)c(=O)[nH]c1=O (centres undefined),i
Cc1nn2c(c1-c1ccccc1C(C)C)N(Cc1ccc(C(=O)O)s1)CCC2,i
O=C(c1ccc(Cl)cc1)N1CC2(CCCN2C2COC2)Cc2ccccc21 (centres undefined),89µM*
O=C(CCCc1nc2ccccc2s1)NCCc1cccc(F)c1,i
Cc1ccc(F)cc1-c1cn(C)c(=O)n2cc(COc3ccccc3)nc12,i
Fc1ccc(-c2ccc3ncc(Nc4ccccn4)n3n2)cc1,i
Cc1nc(-c2cccc(Cl)c2)n(CC(=O)NC(C)C)c(=O)c1CCO,i
COc1ccc(-c2nc(-c3c(C)noc3C)cc3cc(CN(C)C)oc23)cn1,32µM*
C#CCNC(=O)CN1CCC(CN2CCCCCC2)CC1,i
O=c1ncn(Cc2ccccc2)c2ccc(-c3ccc(F)cc3)nc12,35µM*
CCc1ccc(-c2csc(Nc3cccc(C)n3)n2)cc1,i
COc1ccc(-c2nc(C3CC3)nc3c2CCN(Cc2cccn2C)CC3)cc1,50µM*
SMILES,KDM5B inhibitor
CCOc1ccccc1Oc1coc2cc(OCC(=O)NCC3CCC(C(=O)O)CC3)ccc2c1=O (centres undefined),i
COCCCNC(=O)CN1CCN(CC=C(C)C)CC1,i
COc1ccc(C(=O)/C=C/c2ccccc2)cc1OC,i
CCOc1cc2c(cn1)NCCN(Cc1ccccc1O)C2,35µM*
C#CCNC(=O)[C@@H]1Cc2cn(Cc3cc(C)on3)c3cccc(c23)[C@H](CC(C)C)N1,32µM*
CCCOc1cccc(C(=O)Nc2nonc2CC)c1,i
CC(=O)CC1(O)C(=O)Nc2ccc(F)cc21 (centres undefined),i
COc1cccc(NC(=O)c2ccc(-n3cnnn3)cc2)c1,i
Cc1[nH]c(-c2ccccc2)nc1C(=O)N1CCn2nc(CCC(=O)O)cc2C1,i
Cc1ccc(S(=O)(=O)N2CCN(CCNC(=O)COc3ccc(C(C)C)cc3)CC2)cc1,i
CS(=O)(=O)c1ccc(CN2CCC[C@H]2c2nc(-c3ccnc(N4CCOCC4)c3)no2)cc1,25µM*
Cc1nn(-c2ccc(Cl)nn2)c2c1C(c1ccc(C(=O)O)cc1)CC(=O)N2 (centres undefined),i
COc1ccc(NC(=O)c2cc3n(n2)CC(c2ccc4c(c2)OCO4)OC3)cc1OC (centres undefined),i
C=CCNC(=O)N(CCc1ccccn1)Cc1ccc(F)cc1,i
O=S(=O)(c1ccc2c(c1)OCCO2)c1nc(-c2ccco2)oc1NCCCn1ccnc1,i
Cn1nccc1C(=O)N1CCNc2cnc(Nc3ccccc3)nc2C1,i
CC(=O)Oc1ccc2c(=O)c(-c3ccc(Cl)cc3)c(C(F)(F)F)oc2c1,i
O=[N+]([O-])c1c(Nc2cccc(Cl)n2)ccc2nonc12,i
CCc1c(C)nc2n(c1=O)CN(CCCN1CCOCC1)CN2c1ccccc1OC,i
Cn1c(C(=O)Nc2ccccc2)c(Cl)c2ccccc21,i
O=C1Nc2ccc(-c3ccccc3F)cc2C(=O)N2C[C@@H](NS(=O)(=O)c3ccc(F)cc3)C[C@@H]12,i
CN(C)C(=O)c1c[nH]c2cccnc12,126µM*
COc1ccc(-c2csc(N3N=C(C)CC3c3ccc(OC)c(OC)c3)n2)cc1OC (centres undefined),i
O=C(Cc1ccc(N2CCCC2=O)cc1)N1CCSCC1,i
CCOc1ccc(C(F)(F)F)cc1N,i
SMILES,KDM5B inhibitor
Cc1cc(C)cc(NC(=O)Nc2ccc3nc(N4CCOCC4)cc(C)c3c2)c1,i
CCC(C)NC(=O)CNC(=O)c1nn(-c2ccc(OC)cc2)c(=O)c2ccccc12 (centres undefined),i
COc1ccc(-c2c[nH]c3c(SCC(=O)Nc4ccc(OC)c(OC)c4)ncnc23)cc1,i
CC1=C[C@@H](CNC(=O)c2ccccn2)[C@H](C(C)C)C[C@H]1CC(=O)N1CCCC1,i
CC(C)(C)NC(=O)c1ccc(COc2cccc3c2OC(C)(C)C3)cc1,i
CC(C)c1ccc(NC(=S)NC2CCSc3ccccc32)cc1 (centres undefined),i
CC(OC(=O)c1cc(-c2ccncc2)nc2ccccc12)C(N)=O (centres undefined),i
CC1=C[C@@H](CN2CCC(C)CC2)[C@H](C(C)C)C[C@H]1Cc1nnc(-c2cccnc2)o1,i
Nc1ncc(-c2ccccc2)c(-c2ccc(OCc3ccc(F)cc3)cc2O)n1,i
N#Cc1ccc(NC(=O)N2CCN(c3ncccc3Cl)CC2)cc1,i
CCn1cc(S(=O)(=O)Nc2ccc(F)cc2C)cn1,i
Cc1ccc(NC(=O)C2CCCN(C(=O)c3ccccc3)CCC(=O)NCC2)cc1 (centres undefined),i
CCCCc1ncc(-c2c(-c3ccccc3)ncn2CC2(CO)CCC2)[nH]1,i
O=C1CC2CCN(C(=O)c3cccc(Cl)c3)CC2CCN1 (centres undefined),i
O=C(N[C@H]1CCN2C(=O)c3cc(-c4ccc(F)cc4F)ccc3NC(=O)[C@@H]2C1)c1cccs1,i
CCCCOC(=O)c1ccc(NC(=O)COC(=O)c2ccc3nc(C)c(C)nc3c2)cc1,i
C[S+](=O)([O-])NC1CCN(c2nc3ncccc3o2)CC1,35µM*!
Cc1ccc2c(=O)cc(C(=O)N3CCN(C(c4ccccc4)c4ccccc4)CC3)oc2c1,i
COCCNC(=O)N1CC=C(c2ccc(F)cc2)CC1,i
Cc1ccc(CNC(=O)c2ccc(-c3ccc(N4CCSCC4)nc3)cc2)o1,i
Cc1[nH]c2ccccc2c1SCCNC(=O)c1cccs1,i
CCCn1cc(-c2ccncc2)cc1C(=O)NCc1ccccc1,i
O=C(O)C(c1c[nH]c2ccc(Br)cc12)N1CCN(Cc2ccc(Cl)cc2Cl)CC1 (centres undefined),i
CCOc1ccc(CN(C)CC(=O)Nc2ccc(F)c(Cl)c2)cc1,i
Cc1ccccc1CSc1nnc(C2CCN(C(=O)OC(C)(C)C)CC2)o1,i
Cc1ccc(-n2nc(CO)c(C(=O)NCc3ccc4c(c3)OCO4)n2)cc1,i
